# Assays:
# [1] = system: Vero E6 infected with SARS-CoV-2; assay: morphology score (similarity to uninfected cells); higher = more like uninfected cells; conditions: 24 h
# [2] = system: Vero E6 infected with SARS-CoV-2; assay: SARS-CoV-2 infection rate relative to infected DMSO; higher = more infection, active = 60 or less; conditions: 24 h
Structure (SMILES),morphology score [1],SARS-CoV-2 infection rate [2]
CCNC(=O)C#Cc1ccc2c(C(=Nc3ccc(CN(C)C)cc3)c3ccccc3)c(O)[nH]c2c1 (0.833333 µM),-0.154,99% (inactive)
CC(Cc1cccc(C(F)(F)F)c1)NCCOC(=O)c1ccccc1 (configuration not stated) [benfluorex] (10 µM),0.0298,104% (inactive)
O=C1c2ccccc2CCC1CNCCc1ccc(O)cc1 (configuration not stated) (10 µM),0.0149,106% (inactive)
O=c1ccn([C@@H]2O[C@H](CO)[C@@H](O)[C@H]2O)c(=O)[nH]1 [uridine] (10 µM),0.318,96.5% (inactive)
COc1ccc2cc(OCC3(C(=O)O)CN(C(=O)c4ccc(F)cc4)C3)ccc2c1 (10 µM),0.0418,110% (inactive)
c1ccc(CCCCN2CCC(c3ccccc3)CC2)cc1 (10 µM),0.286,73.5% (inactive)
C=C1/C(=C\C=C2/CCC[C@]3(C)[C@@H]([C@H](C)CCCC(O)(C(F)(F)F)C(F)(F)F)CC[C@@H]23)C[C@@H](O)C[C@@H]1O [falecalcitriol] (10 µM),0.0244,95.5% (inactive)
CN(C)CC(=O)Nc1ccc2[nH]c(=O)c3ccccc3c2c1 (10 µM),0.202,92.5% (inactive)
CC(C)(C)C(=O)/C(=N/c1ccc(Cl)cc1)NNc1ccc(Cl)cc1 (10 µM),-0.145,114% (inactive)
CCc1cc2c(s1)-n1c(C)nnc1CN=C2c1ccccc1Cl [etizolam] (10 µM),-0.0349,103% (inactive)
CC(C)C[C@H](CN)CC(=O)O (10 µM),-0.0821,106% (inactive)
